# The supplement of paper PMC3334620
# The full ranking holds about 33,000 sequences; the median of “E-score (-0.5 to 0.5)” is about -0.032, and the highest 2% start at about 0.36. Only a selection was taken, and the highest values are over-represented in it overall.
# Target: T1, Sko1 (UniProt Q02100)
# T1 sequence: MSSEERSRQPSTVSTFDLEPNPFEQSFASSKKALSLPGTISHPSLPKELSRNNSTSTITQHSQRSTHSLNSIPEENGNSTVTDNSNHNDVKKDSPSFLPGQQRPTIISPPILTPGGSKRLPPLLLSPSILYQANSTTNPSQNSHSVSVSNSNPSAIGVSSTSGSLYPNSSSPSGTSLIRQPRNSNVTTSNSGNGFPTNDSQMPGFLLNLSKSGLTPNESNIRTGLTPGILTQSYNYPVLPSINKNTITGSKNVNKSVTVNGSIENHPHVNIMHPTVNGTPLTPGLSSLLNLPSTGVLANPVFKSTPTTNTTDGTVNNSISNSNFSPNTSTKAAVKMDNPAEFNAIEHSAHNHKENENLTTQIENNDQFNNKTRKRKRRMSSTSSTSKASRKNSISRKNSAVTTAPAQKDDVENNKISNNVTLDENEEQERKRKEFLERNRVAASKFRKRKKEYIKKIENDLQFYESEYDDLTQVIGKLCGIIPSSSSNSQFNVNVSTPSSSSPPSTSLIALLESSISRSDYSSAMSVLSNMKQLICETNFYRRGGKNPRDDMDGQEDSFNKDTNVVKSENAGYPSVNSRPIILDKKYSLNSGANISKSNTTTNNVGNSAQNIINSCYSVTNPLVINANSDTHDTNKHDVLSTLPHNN
# Assay: PBM E-score (8-mer binding enrichment) (E-score (-0.5 to 0.5)); higher = stronger / more preferred TF binding
# Conditions: protein concentration: 200 nM; construct: GST-full length
# Method: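 Universal 'all 10-mer' protein binding microarrays (Agilent AMADID 015681) probed with GST-tagged S. cerevisiae TFs (full-length or DBD) made by in vitro transcription/translation (PURExpress), about 100-200 nM. Bound TF was detected with fluorescent anti-GST. Each ungapped 8-mer (which stands for itself and its reverse complement) is scored by the PBM enrichment score (E-score), a modified Wilcoxon-Mann-Whitney statistic from -0.5 to +0.5, computed with the Universal PBM Analysis Suite. Scale: above 0.35 generally sequence-specific binding.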
row,Sequence,PBM E-score
1,ACGACGCG,0.148
2,CTACGCAG,0.274
3,CAGACCGC,-0.156
4,GACGTAAA,0.456
5,ACTGCAAC,-0.0632
6,AAACGTCA,0.47
7,CCGTGACA,-0.14
8,CGAAACTC,-0.0389
9,ACGACGAA,0.25
10,AACCCAAG,-0.00525
11,CGTAACAA,0.344
12,GTAATATA,0.374
13,ATAACGTG,0.377
14,CGTATTAA,0.362
15,ACTGGTAT,-0.17
16,CGATGTAA,0.175
17,AGAGGTAG,-0.178
18,CGATTACG,0.448
19,AACTCTCA,0.0877
20,CCGTACTA,0.00949
21,CAATTCAC,0.049
22,CAGTATGC,-0.0805
23,AACATACT,0.0365
24,AGTCACAC,-0.0301
25,CCGTGACG,0.396

row,Sequence,PBM E-score
1,TCGCTTAA,-0.0032
2,TACGTACA,0.477
3,TAGTGGAA,-0.149
4,CAATACCG,-0.186
5,AAGTACGC,0.193
6,CTAATCTA,0.0405
7,CATACGCA,0.392
8,CGTTAATC,0.168
9,TCGTGTAA,0.116
10,CTACGAAG,-0.0419
11,GCGTAGAC,0.0511
12,CATTACAC,0.198
13,CACACGTG,0.386
14,TGTTGCAA,0.131
15,GGACGACA,0.0412
16,CATATTAG,0.203
17,TCCCAAGA,-0.166
18,CGTCAGGC,0.272
19,ACGTAGCG,0.42
20,ATTCCATG,-0.0675
21,AATGTCGG,0.0603
22,ACGCAACT,0.355
23,AATGACAT,0.4
24,AGGAGGTC,-0.24
25,ACGTACGT,0.473

row,Sequence,PBM E-score
1,AACGTAGG,0.336
2,CTGAATAC,0.15
3,CTTGAATC,-0.0656
4,ACTCTCTC,-0.281
5,ATCACGTG,0.411
6,CCGTGTCG,-0.319
7,ACCTAACA,0.056
8,GAAGTATC,0.0123
9,CACGTGAG,0.344
10,CCGCAATC,-0.102
11,TACGCATA,0.368
12,CGGCGTCA,0.241
13,ATACCTGC,-0.102
14,CACTGACC,-0.26
15,GGTACGCA,0.268
16,CCTCGGCG,-0.0614
17,ACATTACA,0.28
18,AAACGTAT,0.429
19,CAGATGAC,0.37
20,CCGTACGG,-0.262
21,AGTCACCA,-0.269
22,CCACGTAC,0.374
23,CCGTATCC,-0.133
24,ATACGGAT,0.111
25,CACACGGC,-0.0173

row,Sequence,PBM E-score
1,ATTACGAA,0.453
2,ACGTCTGG,0.331
3,AAAATTCC,-0.152
4,GCGTGTAC,0.227
5,GTACATAA,0.306
6,AAAATGAT,0.246
7,AGACGTAG,0.382
8,AATCGTTA,0.23
9,CACGTGAC,0.387
10,CAACGTAC,0.326
11,CCTAACGC,0.0788
12,AATGACCG,0.0453
13,AGGTCAAG,-0.193
14,ACACCTTG,0.00022
15,CAGCACCG,-0.198
16,CTGCTGAC,0.0145
17,AAACATCA,0.189
18,AATTGCGG,-0.172
19,TACGTAGA,0.452
20,GTTCTTTA,0.175
21,ACTACGTA,0.484
22,TAGCTACA,0.13
23,TAACATCA,0.367
24,ATAATGAC,0.378
25,CTCATATA,0.0195

row,Sequence,PBM E-score
1,GACGAATA,0.297
2,ATCACGTA,0.465
3,GTGACATA,0.381
4,CCCCCCAC,-0.372
5,AATAACGC,0.106
6,AACGTAGT,0.414
7,CGAAAAGA,0.163
8,AGCACGTA,0.406
9,CCGTCGTA,0.11
10,AAGGGAAG,0.0269
11,ATTACGTC,0.492
12,AAGGTCGA,-0.0566
13,ATAGCACG,-0.0293
14,AATCACGC,0.205
15,ACTTTTGC,0.185
16,ATAACGTC,0.425
17,AACGTACT,0.37
18,ACTGCACA,-0.0526
19,CAGGTTTC,-0.0189
20,AGCTAATG,0.114
21,TATACGAA,0.301
22,ATATGACC,0.00457
23,AAGTGTCG,0.00605
24,AGGAGTGA,0.0137
25,CCCCGTAA,0.0319

row,Sequence,PBM E-score
1,ATCCGTCG,-0.197
2,AGATTACC,0.108
3,AACTAAGC,0.123
4,AGCGTATA,0.15
5,AATGCGTG,0.214
6,GGTAAATA,0.0846
7,ACTCGTCA,0.404
8,ATGAGTCC,0.0501
9,GCCCGTAA,0.172
10,ATTGTGCA,0.076
11,GGACCTCA,-0.0759
12,AAATTACC,0.0333
13,CATCGTCG,-0.16
14,CTCGTCTC,-0.19
15,AAGTCGTG,0.00032
16,TCGCGACA,-0.0189
17,AAATGACC,0.0951
18,GCGTACGC,0.269
19,AATGCGTC,0.185
20,CGTCATAA,0.487
21,AAATGATG,0.373
22,CCCTATGA,0.0198
23,AGGTTGCA,0.0863
24,AGTGACGG,0.146
25,ATGTGAGC,-0.00412

row,Sequence,PBM E-score
1,CCGTGTCA,-0.186
2,AGGCGCGG,-0.242
3,CCGTATAG,-0.115
4,ATAATACA,0.208
5,GACACGCA,0.284
6,AAGTGATC,0.112
7,GAAAATGC,0.0279
8,GTAACGCA,0.217
9,GGAAATAC,0.148
10,CGTCTAAG,0.0318
11,ATAGCGGA,-0.0894
12,AAGTTCTC,-0.203
13,AATGCCCT,-0.205
14,AGTCATGA,0.0664
15,CCATGGAG,-0.266
16,ACAATAGC,-0.0393
17,CCCTAGGC,-0.269
18,GAGTCATA,0.122
19,CCGTGTAA,-0.0449
20,CGTCGTTA,0.153
21,CTCATTGA,-0.0333
22,ACGTATTC,0.471
23,ACGTATGG,0.441
